Screening results deposited in PubChem by National Center for Advancing Translational Sciences (NCATS).
Rows were chosen to be rich in hits. Some 17% of all compounds tested hit in one or more screens of this group.
TDP1 cell noCPT: qHTS for Inhibitors of human tyrosyl-DNA phosphodiesterase 1 (TDP1): qHTS in cells in absence of CPT. DT40 Tdp1-/- hTDP1 cells, no CPT, ATP luminescence, 48 h. Potency, µM (highest dose often 46.2 µM), usual class: inhibitors. 420,000 tested, 15% active. AID 686978, 2013; also: nearly all actives have a fitted effect of over 55% in size
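Growth kinetics read by CellTiter-Glo luminescence after ≥48 hr at 37 °C. Cells: DT40 Tdp1-/- stably carrying human TDP1, 400 per well, compound exposure in the absence of CPT (DMSO vehicle).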
HT1080 IDH1KD tx: kills HT-1080 cells with IDH1 knockdown | HT-1080 IDH1 knockdown viability, ATP luminescence, 48 h | Potency, µM (series often up to 46.1 µM), usual class: cytotoxic | 360,000 tested, 2% active | AID 686971
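IDH1KD HT-1080 cells, 750/well, RPMI + 5% FBS; compound pinned after 2 h settling; 48 h, 37 °C; CellTiter-Glo luminescence; % activity normalised to DMSO and no-cell wells; curves fitted, classed by r2 and efficacy.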
TDP1 cell CPT: DT40-hTDP1 cell growth loss with CPT | chicken DT40 Tdp1-/-;hTDP1 cells + 20 nM CPT, ATP luminescence, 48 h | Potency, µM (highest dose often 46.2 µM), usual class: inhibitors | 420,000 tested, 12% active; also: nearly all actives have a fitted effect of over 55% in size
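Cell growth measured by CellTiter-Glo luminescence after a minimum 48 h, 37 C compound exposure with 20 nM CPT in Tdp1-knockout DT40 cells stably expressing hTDP1, seeded 400/well; qHTS titration format.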
HT1080-NT tox: kills 2HG-producing HT-1080-NT fibrosarcoma cells. HT-1080-NT fibrosarcoma viability, CellTiter-Glo ATP luminescence, 48 h. Potency, µM (titrated, usually from 46.1 µM), most hits filed as cytotoxic. AID 686970. 360,000 tested, 1.6% active;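 also: NT is the 2HG producing partner of a matched IDH1 knockdown line; nearly all actives have a fitted effect of over 55% in size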
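Fibrosarcoma NT cells, 750 per well in 5% FBS RPMI, were exposed to compound for 48 hours. Viability: CellTiter-Glo luminescence.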
TGFb SMAD3 inh: blocks TGF-b signaling | Potency, µM (series often up to 46.1 µM), most hits filed as inhibitors | HepG2 CAGA-GFP TGF-b/SMAD3 reporter, GFP fluorescence, 18 h; TGF-beta stimulated, 500 pg/mL final | 410,000 tested, 1.2% active; also: nearly all actives have a fitted effect of over 65% in size
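Inhibition was scored as loss of TGF-beta-induced (500 pg/mL final, 18 hours, 37 degrees C) GFP in HEPG2 cells carrying a CAGA-GFP reporter, in DMEM with 1% FBS. Well GFP was summed per cell; Activity was normalised to unstimulated and stimulated DMSO wells, then concentration-response fitting.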
HepG2 viability: counter-screen for TGF-b inhibitors: cytotoxicity in HepG2 cells; HepG2 CAGA-GFP viability, ATP luminescence, 18 h; 410,000 tested, 0.76% active; Potency, µM (titrated, usually from 46.1 µM), actives largely listed as cytotoxic
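CellTiter-Glo luminescence gave cytotoxicity after 18 hours at 37 degrees C. The cells were HepG2 CAGA-GFP in 1% FBS DMEM, stimulated with 500 pg/mL TGF-beta after compound addition. %Activity was normalised to no-cell wells (complete cell-killing) and DMSO (no toxicity), and curves were fitted and classified.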
Hits are given with their value; n = inactive; u = inconclusive; x = no result given; ! = not confirmed by another sample; [ ] = dose if it differs, or a comment. Calls follow the shape of the dose curve; as a rule, active = well fitted curve in the direction sought with a large enough effect; inconclusive = small, poorly fitted or top-dose-only effect, or another doubt; inactive = no such curve, though single readings can be large; an effect the other way counts as inactive or inconclusive.

SMILES | TDP1 cell noCPT | HT1080 IDH1KD tx | TDP1 cell CPT | HT1080-NT tox | TGFb SMAD3 inh | HepG2 viability
CN(CC(=O)Nc1cccc(F)c1)C(=O)Cn1cnc2c1c(=O)n(C)c(=O)n2C | n | n | n | n | n | n
CC(C)c1ccc(CN2CCC(Oc3ccc(C(=O)N4CCCC4)cc3)CC2)cc1 | u | n | u | n | u | n
O=C(CSc1ncnc2c1nnn2Cc1ccccc1F)NCC1CCCO1 (stereo not drawn) | n | u | u | n | u | n
COc1ccc(Cc2nc3ccc(C(=O)N4CCC(C(N)=O)CC4)cc3o2)cc1 | n | n | n | n | n | n
CCCN1C(=O)C(O)(CC(=O)c2cccc(OC)c2)c2ccccc21 (stereo not drawn) | 3.26µM | n | 4.11µM | n | n | n
CCOc1ccccc1CNCCNC(=O)c1nonc1N | 26µM! | n | u | n | n | n
COc1cc(/C=C/C(=O)c2c(O)cc(C)oc2=O)cc(OC)c1O | u | u | u | u | n | n
COc1ccc(-c2cn3nc(N4CCCC(C(=O)NCc5ccc(Cl)cc5)C4)sc3n2)cc1 (stereo not drawn) | 8.2µM | x | 9.2µM | x | n | n
COc1ccc(C2c3c(-c4ccccc4O)n[nH]c3C(=O)N2CCc2ccc(OC)c(OC)c2)cc1 (stereo not drawn) | 23µM | u | 21µM | n | u | n
COc1ccc(S(=O)(=O)N2CCN(C(=O)CCSc3ccccc3)CC2)cc1 | u | n | 12µM | n | u | n
CC(=O)N1c2ccc(S(=O)(=O)N3CCC(C(=O)N4CCN(c5ccccc5F)CC4)CC3)cc2CC1C (stereo not drawn) | u | n | 26µM | n | n | n
COc1cc(Cl)ccc1OCc1cc(C(=O)N2CCCCC2c2cccnc2)no1 (stereo not drawn) | u | n | 5.8µM | n | u | n
Cc1ccc(S(=O)(=O)NCc2ccccc2)cc1C(=O)NCC(=O)Nc1c(C)cccc1C | 21µM | n | u | n | n | n
CCCc1cc(=O)[nH]c(SCC(=O)N(CC)c2c(N)n(Cc3ccccc3)c(=O)[nH]c2=O)n1 | n | n | n | n | n | n
CC(C)(C)CNC(=O)c1cccc2c1C(=O)c1ccc(-c3cc4ccccc4o3)cc1S2(=O)=O | u | n | 16.4µM | n | n | n
COc1ccc(NC(=O)COc2ccccc2C)cc1S(=O)(=O)N1CCCCC1 | 8.2µM | n | u | n | u | n
CCOC(=O)c1cc2sccc2n1CC(=O)O | n | u | n | n | n | n
Clc1c2c(nc3ccccc13)CCC2 | n | n | n | n | n | n
Cc1ncc(CN2CCCC(C(=O)Nc3ccc(-c4ccco4)cc3)C2)cn1 (stereo not drawn) | n | n | n | n | n | n
Cc1cc2ccccc2n1-c1ccc(C(=O)N2CCC(C(=O)NCc3ccccc3Cl)CC2)s1 | n | x | 16.4µM | x | n | n
COCCCNC(=O)c1ccc(Cn2c(=O)c3ccccc3n(Cc3ccccc3C#N)c2=O)cc1 | u | u | 16µM | u | n | n
Cc1nc2ccn(Cc3ccccc3)c(=O)c2cc1C(=O)N1CCN(c2ccccc2F)CC1 | u | x | u | x | u | n
CN(/N=C/c1ccc(O)cc1O)c1nc(-c2ccccc2)cc(-c2ccccc2)n1 | 11.6µM | u | 20.6µM | u | n | n
Cc1ccccc1CN1CCN(C(C)C(=O)NNC(=O)c2ccc(F)cc2)CC1 (stereo not drawn) | n | n | n | n | n | n
CC(CN1CCOCC1)OC(=O)c1cccs1 (stereo not drawn) | n | n | n | n | n | n
SMILES | TDP1 cell noCPT | HT1080 IDH1KD tx | TDP1 cell CPT | HT1080-NT tox | TGFb SMAD3 inh | HepG2 viability
O=C(CN1CCCC1)Nc1c2c(nc3ccccc13)N(Cc1ccccc1)CC2 | n | u | 20.6µM | u | n | n
O=C(NCc1ccccc1)C(c1cc2ccccc2o1)n1c(=O)c(-c2cc3ccccc3[nH]2)nc2ccccc21 (stereo not drawn) | u | u | u | n | x | x
O=C(COc1ccc(-n2cnnn2)cc1)NC(=O)NCc1ccccc1 | u | n | n | n | n | n
COc1cc(C2Nc3ccccc3C(=O)N2c2ccc3c(c2)OCCO3)ccc1OCC(C)C (stereo not drawn) | u | u | n | n | n | n
CCN(CC(=O)NCCCN1CCOCC1)S(=O)(=O)c1ccc(Cl)cc1 | n | n | n | n | n | n
COc1ccc(NC(=O)CN2CCCCC2)cc1S(=O)(=O)N1CCCCC1 | n | n | n | n | n | n
CC[C@H](C)[C@@H]1NC(=O)[C@@H](CC(C)C)NC(=O)[C@H](C(C)C)NC(=O)[C@H]2CSSC[C@H](NC1=O)C(=O)N2 | 0.033µM | 0.52µM | 0.065µM | 0.46µM | 1.3µM | 1.1µM
Cc1ccc(-n2c(SCC(=O)N/N=C/c3c(C)nn(-c4ccccc4)c3C)nc3ccccc3c2=O)cc1 | u | n | 20.6µM | n | u | n
CCc1ccc(-n2c(=O)c3cccnc3n2CC(=O)NCc2ccc(C)cc2)cc1 | u | x | u | x | n | n
C=CCN1CCN(C(=O)c2cc3c(s2)CCC(CC)C3)CC1 (stereo not drawn) | 16µM | n | u | n | n | n
C/C=C(\C)C(=O)NCCN1C2=NC[C@H](Cc3ccccc3)N2C[C@@H]1Cc1ccc(OC)cc1 | u | n | u | n | n | n
COc1ccc(Oc2ccc(NC(=O)c3ccccc3C)cc2)cc1 | 21µM | u | u | u | n | n
CC1CN(C(=O)N2CCC(C(=O)NCCCc3ccccc3)CC2)c2ccccc2O1 (stereo not drawn) | u | x | 20.6µM | x | n | n
CS(=O)(=O)c1oc(-c2ccc(F)cc2)nc1S(=O)(=O)c1ccc(Cl)cc1 | 0.82µM | x | 0.581µM | x | 3.16µM | 5.01µM
CC(C)(C)c1ccccc1OCCCCCNCCO | u | u | u | u | n | n
CN(Cc1ccon1)C(=O)c1cnn(-c2ncc3c(n2)-c2ccccc2CCC3)c1C1CC1 | u | x | n[9.04 µM] | x | x | x
O=C(NCc1ccc(OC(F)(F)F)cc1)C1CC(c2ccccc2C(F)(F)F)=NO1 (stereo not drawn) | u | n | u | n | n | n
CCCOc1cccc(C(=O)NCCNC(=O)c2ccc(C)nc2)c1 | n | n | n | n | n | n
Cc1ccc(NC(=O)CCNS(=O)(=O)c2ccccc2F)cc1S(=O)(=O)N1CCOCC1 | u | n | n | n | n | n
Cc1cc(C(=O)CN2C(=O)NC(C)(CC(C)C)C2=O)c(C)n1-c1ccc2c(c1)OCO2 (stereo not drawn) | 23.1µM | n | u | n | n | n
Cc1ccc(OCC(=O)Nc2cccc(-c3nnc(-c4ccccc4)o3)c2)cc1 | 16µM | n | 16µM | n | n | n
CCCCOC(=O)c1c(C)oc2c1cc(NS(=O)(=O)c1cc(OC)ccc1OC)c1ccccc12 | 21µM | x | u | x | u | n
CC(C)COc1cccc(C(=O)Nc2cc(S(=O)(=O)N3CCOCC3)ccc2N2CCCC2)c1 | 21µM | n | u | n | u | n
COc1ccccc1C1CC(c2ccc(Cl)cc2)Nc2nc(N)nn21 (stereo not drawn) | 16µM | n | 10µM | u | n | n
